Where “and” joins values, the source holds several entries; their conditions need not be identical. Identical values can stand only once. Calls of active or inactive are those of the source.
How the values were obtained:
[1] = target: Albumin (Bos taurus) (UniProt P02769); experiment: compounds binding labelled BSA control protein – biochemical, small-molecule microarray, Alexa647 label, 635/667 nm fluorescence, artefact control for SMM control protein annotation, profiling panel (AID 1118); settings: BSA-A647 binding, fluorescence 635 nm, higher = more signal;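 also: score merges 667 nm emission intensity and signal-to-noise per printed compound spot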
Sequence of Albumin (Bos taurus) (P02769 whole entry, looked up): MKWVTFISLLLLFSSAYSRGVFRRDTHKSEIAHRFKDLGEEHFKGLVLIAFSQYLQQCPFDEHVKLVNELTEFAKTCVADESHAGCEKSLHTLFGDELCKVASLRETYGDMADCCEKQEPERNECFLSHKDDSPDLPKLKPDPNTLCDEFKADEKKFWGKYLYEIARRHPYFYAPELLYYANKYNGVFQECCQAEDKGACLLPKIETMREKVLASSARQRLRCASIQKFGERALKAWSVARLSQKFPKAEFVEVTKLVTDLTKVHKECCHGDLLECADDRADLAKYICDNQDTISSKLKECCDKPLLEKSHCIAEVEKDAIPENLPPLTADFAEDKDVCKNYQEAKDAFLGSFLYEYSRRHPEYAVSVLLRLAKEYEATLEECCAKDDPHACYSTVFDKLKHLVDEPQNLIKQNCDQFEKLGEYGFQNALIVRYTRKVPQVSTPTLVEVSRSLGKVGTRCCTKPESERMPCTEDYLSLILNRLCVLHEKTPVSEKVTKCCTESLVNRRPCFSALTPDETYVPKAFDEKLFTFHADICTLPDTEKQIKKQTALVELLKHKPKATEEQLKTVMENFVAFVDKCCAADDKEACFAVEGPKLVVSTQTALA

[2] = probe aXIP binding to arrayed compounds – biochemical, NeuroSMM set, 635/667 nm fluorescence, primary screen (AID 1119); settings: small-molecule microarray, higher = more signal, called active from +8 up or from −8 down;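 also: probe is the protein aXip251-270 applied at 1 µg/mL to compound-printed slides; binding of probe to printed compounds measured as 667 nm fluorescence plus signal to noise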
[3] = probe aNOTCH3 binding on compound microarray – biochemical, small-molecule microarray, 635/667 nm fluorescence, primary screen (AID 1120); settings: higher = more signal;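 also: probe is a biotin-tagged antibody raised against NOTCH3 rather than NOTCH3 protein; score merges spot fluorescence near 667 nm with spot signal to noise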
[4] = probe aNOTCH2 binding on compound microarray – biochemical, small-molecule microarray, 635/667 nm fluorescence, primary screen (AID 1121); settings: higher = more signal;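 also: score merges feature fluorescence read at 667 nm with its signal to noise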
[5] = target: Carbonic anhydrase 2 (Homo sapiens) (UniProt P00918); experiment: compounds binding carbonic anhydrase 2 – biochemical, small-molecule microarray, Alexa647-labelled CAII, profiling panel (AID 1122); settings: CAII-A647 binding fluorescence, higher = more signal
[6] = COS7 lysate on small-molecule microarray, probe aHis, 635 nm (AID 1123); settings: COS7 cell lysate, fluorescence, higher = more signal;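 also: z-score combines 667nm fluorescence intensity with signal-to-noise per printed compound spot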
[7] = probe aLAP1 signal on lysate-treated microarray – cell lysate, small-molecule microarray, COS7 lysate, primary screen (AID 1124); settings: probe aLAP1, fluorescence, higher = more signal;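 also: lysate comes from COS7 cells expressing LAP1 and is applied at 0.3 µg/mL; score merges spot fluorescence near 667 nm with signal-to-noise over triplicate slides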
[8] = tested on: Sam68 (KHDRBS1); experiment: compounds binding KHDRBS1 protein – biochemical, small-molecule microarray, 635 nm fluorescence, primary screen (AID 1125); settings: higher = more signal;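 also: score merges 667 nm channel intensity with signal to noise over triplicate slides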
[9] = tested on: Chordin-like protein 2 (CHRDL2); experiment: compounds binding chordin-like 2 – biochemical, small-molecule microarray, 635 nm fluorescence, primary screen (AID 1126); settings: fluorescence 635 nm, higher = more signal;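 also: printed compound slides probed with Chrdl2 protein at 4 µg/mL for 1 h at 4 C; score merges 667 nm emission intensity with signal to noise over three replicate slides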
[10] = target: Concanavalin-A (Canavalia ensiformis) (UniProt P02866); experiment: compounds binding concanavalin A lectin – biochemical, small-molecule microarray, Alexa647 label, 635 nm, artefact control for SMM control protein annotation, primary screen (AID 1127); settings: ConA-A647 binding fluorescence, higher = more signal;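 also: z combines 667 nm emission intensity with signal-to-noise across three replicate slides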
Sequence of Concanavalin-A (Canavalia ensiformis) (P02866 whole entry, looked up): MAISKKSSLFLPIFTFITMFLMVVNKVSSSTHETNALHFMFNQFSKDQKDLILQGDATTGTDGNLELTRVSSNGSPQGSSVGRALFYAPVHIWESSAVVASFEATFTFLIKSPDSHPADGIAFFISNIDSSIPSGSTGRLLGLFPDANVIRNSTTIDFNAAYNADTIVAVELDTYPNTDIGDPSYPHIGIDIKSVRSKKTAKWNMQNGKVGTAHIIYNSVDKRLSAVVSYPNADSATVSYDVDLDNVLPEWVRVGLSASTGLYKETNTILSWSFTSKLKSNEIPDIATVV

[11] = compounds binding Alexa647 anti-His antibody – biochemical, small-molecule microarray, 635 nm fluorescence, artefact control for SMM control protein annotation, primary screen (AID 1128); settings: higher = more signal;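 also: score merges feature fluorescence with signal-to-noise for each printed compound spot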
[12] = tested on: Human papillomavirus type 1a E7 protein (residues 1-88); experiment: HPV1a E7 small-molecule binders, primary screen, biochemical, small-molecule microarray, residues 1-88, 635 nm (AID 1129); settings: small-molecule microarray binding, fluorescence 635 nm; higher = more signal
[13] = target: Focal adhesion kinase 1 (Homo sapiens) (UniProt Q05397); experiment: PTK2 protein binding on printed compound slides – biochemical, small-molecule microarray, 635/667 nm fluorescence, BSA, DTT, primary screen (AID 1130); settings: 635 nm fluorescence, higher = more signal;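 also: composite of spot emission at 667 nm and signal to noise over triplicate slides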
Sequence of Focal adhesion kinase 1 (Homo sapiens) (Q05397 whole entry, looked up): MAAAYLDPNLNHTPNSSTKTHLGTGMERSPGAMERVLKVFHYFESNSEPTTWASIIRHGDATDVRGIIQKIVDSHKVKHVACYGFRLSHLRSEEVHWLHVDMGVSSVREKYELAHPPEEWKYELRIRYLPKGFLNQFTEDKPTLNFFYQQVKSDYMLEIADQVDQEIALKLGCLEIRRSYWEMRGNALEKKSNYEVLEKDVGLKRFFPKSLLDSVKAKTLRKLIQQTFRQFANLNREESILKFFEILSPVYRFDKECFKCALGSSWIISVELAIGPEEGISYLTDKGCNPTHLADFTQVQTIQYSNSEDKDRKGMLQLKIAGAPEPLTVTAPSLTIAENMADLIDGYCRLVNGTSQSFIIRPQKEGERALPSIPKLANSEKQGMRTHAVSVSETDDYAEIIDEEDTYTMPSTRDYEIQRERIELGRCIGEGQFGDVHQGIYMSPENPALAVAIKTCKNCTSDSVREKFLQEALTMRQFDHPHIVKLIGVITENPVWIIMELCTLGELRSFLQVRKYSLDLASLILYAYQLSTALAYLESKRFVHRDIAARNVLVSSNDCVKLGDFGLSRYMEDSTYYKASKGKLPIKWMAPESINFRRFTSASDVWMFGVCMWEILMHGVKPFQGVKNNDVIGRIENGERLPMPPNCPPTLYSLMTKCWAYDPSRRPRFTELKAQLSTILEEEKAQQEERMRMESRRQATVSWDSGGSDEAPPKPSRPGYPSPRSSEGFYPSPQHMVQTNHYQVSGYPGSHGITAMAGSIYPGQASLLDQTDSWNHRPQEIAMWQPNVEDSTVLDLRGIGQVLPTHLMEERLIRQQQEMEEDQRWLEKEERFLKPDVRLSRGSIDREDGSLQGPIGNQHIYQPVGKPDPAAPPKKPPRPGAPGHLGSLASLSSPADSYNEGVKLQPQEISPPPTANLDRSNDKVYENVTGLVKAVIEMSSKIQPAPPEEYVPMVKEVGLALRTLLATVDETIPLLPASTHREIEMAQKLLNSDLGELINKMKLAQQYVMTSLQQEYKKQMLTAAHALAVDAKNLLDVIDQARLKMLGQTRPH

[14] = tested on: Fibrinogen (Alexa647-labelled); experiment: Alexa647-fibrinogen binding to printed small molecules – biochemical, small-molecule microarray, 635/667 nm fluorescence, artefact control for SMM control-protein annotation, profiling panel (AID 1131); settings: fibrinogen-A647 binding fluorescence, higher = more signal;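 also: z-score merges 667 nm fluorescence with per-spot signal-to-noise over triplicate slides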
[15] = target: Follistatin (Homo sapiens) (UniProt P19883); experiment: FST protein binding to printed compounds – biochemical, small-molecule microarray, 635/667 nm fluorescence, primary screen (AID 1132); settings: 635 nm fluorescence, higher = more signal
Sequence of Follistatin (Homo sapiens) (P19883 whole entry, looked up): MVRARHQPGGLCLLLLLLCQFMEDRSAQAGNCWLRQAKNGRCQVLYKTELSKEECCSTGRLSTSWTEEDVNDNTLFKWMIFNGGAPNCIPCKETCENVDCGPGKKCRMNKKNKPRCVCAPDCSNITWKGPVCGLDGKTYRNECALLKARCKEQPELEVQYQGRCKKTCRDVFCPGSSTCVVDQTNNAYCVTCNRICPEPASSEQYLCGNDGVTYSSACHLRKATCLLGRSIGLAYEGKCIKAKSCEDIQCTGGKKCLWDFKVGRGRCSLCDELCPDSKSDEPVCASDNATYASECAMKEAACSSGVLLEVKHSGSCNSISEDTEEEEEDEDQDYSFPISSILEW

[16] = target: Fibroblast growth factor 2 (Homo sapiens) (UniProt P09038); experiment: basic fibroblast growth factor binding to printed compounds – biochemical, small-molecule microarray, 635/667 nm fluorescence, primary screen (AID 1133); settings: FGF2, fluorescence 635/667, higher = more signal
Sequence of Fibroblast growth factor 2 (Homo sapiens) (P09038 whole entry, looked up): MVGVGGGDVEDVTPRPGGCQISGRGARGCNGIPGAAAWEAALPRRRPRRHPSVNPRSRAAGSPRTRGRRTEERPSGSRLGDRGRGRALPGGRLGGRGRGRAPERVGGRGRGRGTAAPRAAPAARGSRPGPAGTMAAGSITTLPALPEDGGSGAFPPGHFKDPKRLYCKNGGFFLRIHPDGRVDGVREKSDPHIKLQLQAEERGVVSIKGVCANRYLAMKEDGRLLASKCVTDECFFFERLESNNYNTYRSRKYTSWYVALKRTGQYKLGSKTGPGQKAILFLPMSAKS

[17] = JC-1 mitochondrial potential readout, lung cancer cells – cell-based, A549, JC-1 fluorescence, basal, 24 h, 100 nL, profiling panel (AID 1138); settings: higher = more signal;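 also: A549 lung adenocarcinoma cells under basal conditions with no added stimulus; test concentration not given here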
[18] = tested on: Lefty1; experiment: Lefty1 protein binding to printed compounds – biochemical, small-molecule microarray, 635/667 nm fluorescence, primary screen (AID 1139); settings: fluorescence 635/667, higher = more signal
[19] = tested on: wheat germ agglutinin (Triticum aestivum), Alexa647-labelled; experiment: Alexa647-WGA lectin binding to printed small molecules – biochemical, small-molecule microarray, 635/667 nm fluorescence, artefact control for SMM control-protein annotation, profiling panel (AID 1140); settings: WGA-A647 binding, 635 nm fluorescence, higher = more signal;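 also: score merges 667 nm feature emission with signal to noise over triplicate slides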
[20] = target: Luciferin 4-monooxygenase (Photinus pyralis) (UniProt P08659); experiment: inhibition of purified Photinus pyralis luciferase – biochemical, luminescence, purified enzyme, 2006 set, primary screen (AID 1141); settings: purified firefly luciferase, SteadyGlo luminescence, 30 min; higher = more signal, called active from +8 up or from −8 down;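 also: cell-free assay with purified firefly luciferase at 100 ng per well in PBS; test concentration not given here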
Sequence of Luciferin 4-monooxygenase (Photinus pyralis) (P08659 whole entry, looked up): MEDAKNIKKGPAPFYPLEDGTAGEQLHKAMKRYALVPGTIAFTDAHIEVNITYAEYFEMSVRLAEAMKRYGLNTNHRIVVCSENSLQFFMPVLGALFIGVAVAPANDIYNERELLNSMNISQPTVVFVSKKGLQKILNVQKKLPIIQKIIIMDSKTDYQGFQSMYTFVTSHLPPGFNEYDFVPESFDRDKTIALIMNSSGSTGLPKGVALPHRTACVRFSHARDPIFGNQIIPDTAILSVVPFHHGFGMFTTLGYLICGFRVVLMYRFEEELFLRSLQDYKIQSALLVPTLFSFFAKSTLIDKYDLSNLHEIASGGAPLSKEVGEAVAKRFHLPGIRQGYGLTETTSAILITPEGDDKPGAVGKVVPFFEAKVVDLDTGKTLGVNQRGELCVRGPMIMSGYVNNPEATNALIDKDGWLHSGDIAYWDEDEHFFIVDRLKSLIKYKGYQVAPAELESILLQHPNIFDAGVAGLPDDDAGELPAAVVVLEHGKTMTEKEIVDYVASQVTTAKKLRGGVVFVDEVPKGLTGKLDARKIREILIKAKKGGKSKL

Structure (SMILES)	composite z-score [1]	composite Z-score [2]	composite z-score [3]	composite z-score [4]	composite z-score [5]	composite z-score [6]	composite z-score [7]	composite z-score [8]	composite z-score [9]	composite z-score [10]	composite z-score [11]	composite z-score [12]	composite z-score [13]	composite z-score [14]	composite z-score [15]	composite z-score [16]	z-score [17]	composite z-score [18]	composite z-score [19]	z-score [20]
CCOC(=O)C[C@H]1[C@H](OC(=O)c2ccccc2-c2ccccc2)[C@@H](NC(=O)Cc2ccc(OC)cc2)c2cc(OCCCO)ccc2N1C(=O)Cc1ccc(OC)cc1	0.56 and -0.0815	0.376 (inactive) and -0.265 (inactive)	0.23 and 0.0762	0.0922 and -0.189	0.285 and -0.324	0.324 and 0.46	0.621 and -0.153	0.821 and -0.28	-0.362 and -0.24	0.712 and -1.55	-0.109 and -0.161	0.8 and -0.925	0.14 and -0.217	0.325 and 0.237	0.214 and -0.173	-0.0463 and -0.423	1.91 and 0.598	0.517 and -0.0509	0.484 and -0.261	-1 (inactive) and 0.591 (inactive)
C=CCN(C(=O)C1N(C(C)(C)CO)C(=O)C2C(C(=O)O)C3C=CC21O3)c1ccc(OC)cc1 (stereo not given)	-0.821 and -2.22	1.39 (inactive) and -0.174 (inactive)	-0.383 and -0.578	-0.154 and -0.147	0.548 and 0.314	0.0457 and -0.218	0.995 and -0.102	-0.718 and -1.28	-4.67 and -4.11	-0.79 and -1.96	-2.21 and -2.2	-1.08 and -1.45	-0.488 and -0.747	-1.1 and -1.88	-2.74 and -3.18	-2.91 and -2.56	0.869 and 0.79	-2.07 and -3.54	-1.08 and -2.01	-2.06 (inactive) and -1.09 (inactive)
C=CCN(Cc1ccccc1)C(=O)C(c1cccs1)N(C(=O)/C=C\C(=O)O)c1ccc(CCO)cc1 (stereo not given)	-0.047 and 0.278	-0.18 (inactive) and -0.296 (inactive)	-0.532 and -0.475	-0.213 and -0.2	0.824 and 0.335	-0.577 and -0.107	-0.0165 and -0.602	-0.581 and -1.13	-2.94 and -1.92	-0.772 and -0.564	-1.02 and -0.261	0.285 and -0.623	-0.411 and -0.574	-1.94 and -2.45	-1.48 and -1.4	-1.78 and -1.47	0.579 and 0.559	-1.9 and -1.42	-0.99 and -0.888	0.666 (inactive) and 0.381 (inactive)
C=C[C@@H](C)[C@@H](O)c1ccc(OCCO)cc1	-0.342 and 0.259	0.142 (inactive) and -0.0636 (inactive)	-0.701 and -0.608	-0.153 and -0.199	0.8 and 0.731	-0.217 and -0.451	-0.262 and -0.524	-0.97 and -0.832	-3.22 and -2.09	-1.86 and -0.87	-0.641 and -0.244	-0.66 and -0.875	-0.467 and -1.08	-1.87 and -1.43	-1.14 and -0.506	-2.62 and -0.83	-0.0607 and 0.803	-1.33 and -1.19	-0.616 and -0.2	-5.97 (inactive) and -7.19 (inactive)
CCN1C(=O)[C@H]2[C@H]3[C@H](O)[C@H](O)CC(=NNC(=O)OCc4ccc(OC)cc4)[C@H]3CC[C@H]2C1=O	0.878	-0.388 (inactive)	0.0979	-0.0903	-0.121	0.0203	0.5	-0.0112	0.737	0.364	0.0442	0.0241	0.0983	0.171	-0.699	-0.623	0.647	0.107	0.77	-0.716 (inactive)
CCOC(=O)[C@@H]1CC2O[C@]23C[C@@H]1C(=O)N1CCC[C@@H]1[C@H]3O[Si](C)(C)C(C)(C)C (stereo not given in full)	-0.8 and -0.548	0.223 (inactive) and 0.413 (inactive)	-0.11 and -0.128	-0.2 and -0.0949	-0.396 and 0.106	-0.645 and 0.205	-0.452 and 0.103	-1.37 and -0.191	0.1 and -0.201	-1.82 and -0.262	-0.423 and -0.146	-0.853 and 0.0436	0.623 and 0.0915	-0.607 and -0.0382	-0.568 and 0.342	0.0471 and 1.14	-0.944 and -0.261	-0.0485 and 0.69	-0.616 and -0.276	0.316 (inactive) and 0.32 (inactive)
COC(=O)C1=C(C)N(Cc2ccccc2)[C@]23O[C@](C(=O)OC)(C(=O)N2[C@@H]1c1ccccc1)[C@@H](c1ccccc1)[C@@H]3C(=O)c1ccccc1	0.711 and -0.334	-0.0461 (inactive) and 0.0162 (inactive)	-0.0111 and -0.0048	-0.119 and -0.0974	0.179 and 0.178	0.49 and 0.258	0.315 and -0.144	0.661 and -0.776	0.189 and 0.843	0.675 and 0.142	-0.148 and -0.112	0.771 and 0.0338	-0.0865 and -0.11	0.502 and -0.435	-0.0105 and 0.958	0.416 and 0.847	0.914 and 0.835	0.0005 and 0.36	0.516 and -0.17	-0.917 (inactive) and -0.717 (inactive)
CC(C)CCN1CCc2nc(-c3ccccc3)c3c(c2C1)CO[C@@H](C)C3	0.69	-0.835 (inactive)	-0.0362	-0.16	0.15	0.463	-0.616	1.06	0.656	0.263	0.554	0.669	0.304	0.436	0.785	0.528	1.19	0.631	0.931	-1.17 (inactive)
CC(CO)N1C(=O)[C@@H]2C3C(=O)OCCC=C[C@H]3OC23C=CCN(C(C)(C)C)C(=O)[C@@H]13 (stereo not given in full)	0.231 and -0.322	-0.734 (inactive) and 0.825 (inactive)	-0.34 and 0.037	-0.211 and -0.14	0.863 and 0.837	-0.329 and 0.395	0.241 and 1.27	-0.349 and 0.36	-1.5 and -0.54	-2.13 and -0.887	-2.03 and 0.11	-1.08 and -0.0333	-0.0802 and -0.371	-1.65 and -0.445	-1.1 and -0.0304	-0.325 and -0.263	-0.619 and -0.394	-1.08 and 0.542	-2.85 and 0.0101	-0.685 (inactive) and -0.146 (inactive)
CC(C)C(=O)N[C@@H]1CCCN1C(=O)C=Cc1ccccc1	-0.0317	1.05 (inactive)	0.0271	-0.14	-0.0483	0.251	-0.086	0.806	0.933	0.315	0.108	0.746	0.746	0.494	0.541	0.565	1.81	0.813	-0.0087	-0.489 (inactive)

— PubChem BioAssay
